Here are results for 40 compounds from PubChem BioAssay AID493203 (National Center for Advancing Translational Sciences (NCATS), 2011).

Each structure is given as a SMILES string. Results filed as inconclusive are left out. A number with no mark means an inactive call. Activity calls are given as the source filed them. Calls come from the whole dose curve; as a rule, active = well fitted activation curve with a large enough effect; inconclusive = small, poorly fitted or top-dose-only effect; inactive = flat fitted curve, though single readings scatter.
Potency is the fitted concentration of half-maximal effect.

This experiment in a line: qHTS Assay for NPC1 Promoter Activators: Initial hit validation from the primary screen.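 For activity, positive = activation: reporter driven by the mutant form of the NPC1 promoter; % of control where 0% means no effect.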 To be noted: Huh7 NPC1 promoter-luciferase reporter, luminescence, 24 h; series mostly up to 46.1 µM; activity, positive = activation: at the top concentration. The source says:
NIH Chemical Genomics Center [NCGC] NIH Molecular Libraries Probe Production centers Network [MLPCN] MLPCN Grant: MH089375-01A1 Assay Submitter (PI): Yiannis A. Ioannou NCGC Assay Overview: Niemann Pick Type C (NPC) is a rare neurodegenerative lipidosis that is characterized by lipid storage in the endosomal/lysosomal system. Treatment modalities for this devastating disease are currently non-existent due to the severe obstacles associated with accessing the central nervous system with proteins or genes. The majority of mutations causing NPC disease are missense mutations that are distributed throughout the length of the NPC1 protein, with the most prevalent being the I1061T allele. Although NPC1 mutant proteins may be functional, they are typically trapped in the ER due to misfolding. […] We have developed and optimized a cell based luciferase reporter assay in 1536 well format for the identification of up-regulators of the mutant NPC1 promoter. This assay presents data on the validation of hits from the primary screen.
The NPC1 promoter is cloned in front of the luciferase reporter gene, therefore NPC promoter activation results in luciferase expression. Frozen stock of the NPC1 promoter transfected Huh7 cells were obtained from the laboratory of Dr. Yiannis Ioannou (The Mount Sinai School of Medicine, New York, NY). Cells were propagated and maintained at NCGC in medium containing RPMI-1640 supplemented with 10% FBS, 2mM L-glutamine, and 50ug/ml penicillin/streptomycin. Cells were harvested in and plated for assays in OP-MEM I reduced-serum medium supplemented with 10% FBS. The Amplite luciferase reporter gene assay kit was purchased from ABD Bioquest and prepared/stored according to manufacturers recommendations. qHTS Assay Setup: 1. Dispensed 5ul of Huh7 cells stably expressing NPC1-luciferase at a density of 1500 cells per well 1536-well plates. 2. Incubate cells at 37C, 5% CO2, and 95% humidity for 2 hours. 3. Transferred 23nl per well of compound in DMSO solution. 4. Incubated at 37C, 5% CO2, and 95% humidity for 24 hours. 5. Dispensed 3ul per well of Amplite reagent(ABD Bioquest) per well. 6. Incubate at ambient for 10 minutes. 7. Read using the luminescence protocol on the ViewLux plate reader (Perkin Elmer).
(qHTS replaces the single test concentration by a dilution series.)
With `CCCC(C)NC(=O)c1ccc(OCc2ccc(Cl)cc2)c(OC)c1` (stereo not given), the “activity, positive = activation” value was 5.79%. On the same count and under the same terms, next, `Cc1ccc(C(=O)Nc2nnc(S(=O)(=O)N3CCOCC3)s2)cc1`: 13%; `COc1cccc(C(C(=O)NC2CCCC2)N(CCC(C)C)C(=O)CCC(=O)Nc2cc(C)on2)c1` (stereo not given): -13.5%.

Consider `Cc1nc(-c2ccccn2)sc1C(=O)Nc1ccc(F)cc1F`, for which the Potency is 15800 nM (active). For `COc1ccc(C2(CNC(=O)/C=C/c3ccco3)CCCC2)cc1OC`, the “activity, positive = activation” value was -3.56%. On the same count and under the same terms, then `Cc1ccc(C2C3=C(CC(C)(C)CC3=O)N(CCN3CCOCC3)C3=C2C(=O)CC(C)(C)C3)cc1`, with -3.06%. As to `COC(=O)CSc1nc2cc3c(cc2cc1C#N)OCO3`, the Potency is 315 nM (active). As for `O=C(COc1ccccc1F)Nc1ccc(-c2nc3ccccc3s2)cc1`, the Potency is 250 nM (active). Regarding `Fc1ccc(-c2nc3nc4ccccc4nc3n2Cc2ccco2)cc1`, the “activity, positive = activation” value is 8.2%.

For the compound `CCC(=O)N1c2ccccc2NC2=C(C(=O)CCC2)C1c1ccc(N(C)C)cc1` (stereo not given), the “activity, positive = activation” value is -2.04%. Regarding `C=CCOC(=O)N1CCN(c2cccc(C(F)(F)F)c2)CC1`, the “activity, positive = activation” value was -3.82%. For `COc1ccc(-n2c(N)c(C(=O)NCc3ccco3)sc2=S)cc1`, the “activity, positive = activation” value was -0.661%. Still for that read-out and setting: then `CCCN(CCC)CCCNC(=O)c1cc2cc3ccc(Cl)cc3nc2o1`, with 6.51%; and `O=C(NCC1CCCO1)C(c1ccc(F)cc1)N(Cc1ccc2c(c1)OCO2)C(=O)c1ccc(CN2CCOCC2)o1` (stereo not given), with 3.75%. With `Cc1ccc(NC(=O)c2cccc(N3C(=O)CCC3=O)c2)nc1`, the “activity, positive = activation” value is 8.48%.

As for `CCCCn1c(Nc2ccc(OC)cc2)nc2ccccc21`, the “activity, positive = activation” value was 8.4%. `O=C(CSc1nnc(-c2ccccc2)o1)Nc1ccccc1F`: the Potency is 250 nM (active). Regarding `Nc1c(N(CCO)C(=O)/C=C/c2ccco2)c(=O)[nH]c(=O)n1Cc1ccccc1`, the “activity, positive = activation” value was -2.89%.

Consider `COCc1cc(C)nc(N/N=C/c2ccc(-c3ccc(Cl)cc3[N+](=O)[O-])o2)c1C#N`, for which the “activity, positive = activation” value was 3.22%. With `COc1ccc(-c2nnc(SCC(=O)/C(C#N)=C(\C)N)o2)cc1`, the Potency is 223 nM (active).

As to `CCCCc1cc(=O)oc2cc(OCC(=O)N3CCOCC3)ccc12`, the “activity, positive = activation” value was 5.92%. As to `Nc1nc(SCCO)[nH]c(=O)c1NC(=O)c1ccco1`, the “activity, positive = activation” value is 2.14%.

For the compound `O=C(COC(=O)c1ccc(-c2nnc(-c3ccccc3)o2)cc1)c1ccccc1`, the Potency was 396 nM (active). As for `COCCNC(=O)Cn1nc(-c2ccccc2)c2ccccc2c1=O`, the “activity, positive = activation” value is -1.52%. Still for that read-out and setting: next, `CC(=O)c1cccc(NC(=O)N2CCOCC2)c1`: 4.65%; `Cc1ccccc1NC(=O)Cc1nc(COC(=O)CC(C)c2ccccc2)cs1` (stereo not given): -6.35%; `CC1CC(C)CN(CC(=O)N2CCOCC2)C1` (stereo not given): 0.776%. Consider `COc1ccccc1NC(=S)NCc1ccc(Cl)cc1`, for which the “activity, positive = activation” value is 1.66%. Turning to `O=C(c1cc2cc([N+](=O)[O-])ccc2oc1=O)n1cccn1`, the “activity, positive = activation” value is 9.78%.

Consider `NNC(=O)c1cccc(S(=O)(=O)Nc2cc(Cl)ccc2Cl)c1`, for which the “activity, positive = activation” value is 2.99%. On to `COCCNC(=O)C1CCC(CNS(=O)(=O)c2ccc(F)cc2)CC1` (stereo not given), for which the “activity, positive = activation” value is 1.82%.

As to `CN(C)/C=N/c1c(C#N)cnn1-c1nc2ccccc2s1`, the “activity, positive = activation” value is 20%. For the compound `Cc1ccc(C)c(Nc2cc(C)nc3ncnn23)c1`, the “activity, positive = activation” value is -7.93%. Consider `N#C/C(=C\c1ccc[nH]1)C(=O)Nc1ccccc1Cl`, for which the Potency was 3970 nM (active). With `Nc1ccccc1C(=O)N/N=C1/C2CN3CCN(C2)CC1(Cc1ccccc1)C3`, the “activity, positive = activation” value is 0.692%. Regarding `COc1ccccc1N(C(=O)c1snc(C(N)=O)c1N)C(C(=O)NC1CCCCC1)c1cccc(OC)c1OC` (stereo not given), the “activity, positive = activation” value is -11.6%. Same read-out and setting: next, `O=C(NNC(=O)C1COc2ccccc2O1)c1ccccc1O` (stereo not given): 5.4%. Take `O=S(=O)(c1cccs1)N1CCN(c2ncccn2)CC1`: the “activity, positive = activation” value is -1.21%. Take `Cc1ccc(NC(=O)NC(=O)c2ccccc2)cc1F`: the Potency was 499 nM (active). `CCCNC(=O)C1CCN(S(=O)(=O)c2ccc3[nH]c(=O)ccc3c2)CC1`: the “activity, positive = activation” value is 4.53%.
